According to PubChem BioAssay AID1159580 (chemical genetic matrix, 2015):
Hit rate of the full screen: of about 5,500 compounds, about 2,000 (36%) were called active. Roughly 18% stayed inconclusive and do not appear here. No stated cut-off is given here; in the data, active means normalized growth mostly below about 0.91 (no sharp cut-off); inconclusive means no clear call, values can overlap the other calls; inactive means mostly above about 0.92. The list shows a part of the results.

Test: chemical genetic growth profiling, strain panel (AID 1159580);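 further: tested at 20 µM; growth read once vehicle control cultures reached saturation at 30 °C; 1 = growth at the plate median or of vehicle wells; lower values mean less growth of the strain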
Conditions: growth OD
[1] = S. cerevisiae deletion strains, locus YAL013W, strain DEP1, hits give low values
[2] = S. cerevisiae deletion strains, locus YBR229C, strain ROT2, hits give low values
[3] = S. cerevisiae deletion strains, locus YDL101C, strain DUN1, hits give low values
[4] = S. cerevisiae deletion strains, locus YDR150W, strain NUM1, hits give low values
[5] = S. cerevisiae deletion strains, locus YEL061C, strain CIN8, hits give low values
[6] = S. cerevisiae deletion strains, locus YGR078C, strain PAC10, hits give low values
[7] = S. cerevisiae deletion strains, locus YHR030C, strain SLT2, hits give low values
[8] = S. cerevisiae deletion strains, locus YHR087W, strain rtc3, hits give low values
[9] = S. cerevisiae deletion strains, locus YJR043C, strain POL32, hits give low values
[10] = S. cerevisiae deletion strains, locus YJR075W, strain HOC1, hits give low values
[11] = S. cerevisiae deletion strains, locus YKL190W, strain CNB1, hits give low values
[12] = S. cerevisiae deletion strains, locus YLR039C, strain RIC1, hits give low values
[13] = S. cerevisiae deletion strains, locus YLR058C, strain SHM2 (second series), hits give low values
[14] = S. cerevisiae deletion strains, locus YLR085C, strain ARP6, hits give low values
[15] = S. cerevisiae deletion strains, locus YLR262C, strain YPT6, hits give low values
[16] = S. cerevisiae deletion strains, locus YML094W, strain GIM5, hits give low values
[17] = S. cerevisiae deletion strains, locus YMR219W, strain ESC1, hits give low values
[18] = S. cerevisiae deletion strains, locus YMR263W, strain SAP30, hits give low values
[19] = S. cerevisiae deletion strains, locus YMR307W, strain GAS1, hits give low values
[20] = S. cerevisiae deletion strains, locus YNL153C, strain GIM3, hits give low values
[21] = S. cerevisiae deletion strains, locus YNL298W, strain CLA4 (second series), hits give low values
[22] = S. cerevisiae deletion strains, locus YNL322C, strain KRE1, hits give low values
[23] = S. cerevisiae deletion strains, locus YNR030W, strain Alg12, hits give low values
[24] = S. cerevisiae deletion strains, locus YOL006C, strain TOP1, hits give low values
[25] = S. cerevisiae deletion strains, locus YPL055C, strain LGE1, hits give low values
[26] = S. cerevisiae deletion strains, locus YPL241C, strain CIN2, hits give low values
[27] = S. cerevisiae deletion strains, locus YPR135W, strain CTF4, hits give low values
[28] = S. cerevisiae strains, strain wild type, hits give low values
[29] = S. cerevisiae deletion strains, locus YAL040C, strain CLN3, hits give low values
[30] = S. cerevisiae deletion strains, locus YCL061C, strain MRC1 (second series), hits give low values
[31] = S. cerevisiae deletion strains, locus YDR363W, strain ESC2, hits give low values
[32] = S. cerevisiae deletion strains, locus YER002W, strain NOP16, hits give low values
[33] = S. cerevisiae deletion strains, locus YGR229C, strain SMI1, hits give low values
[34] = S. cerevisiae deletion strains, locus YNL175C, strain NOP13, hits give low values
[35] = S. cerevisiae deletion strains, locus YNL197C, strain WHI3, hits give low values
[36] = S. cerevisiae deletion strains, locus YNL224C, strain SQS1, hits give low values
[37] = S. cerevisiae deletion strains, locus YOR083W, strain WHI5 (second series), hits give low values

Measured: normalized growth

Clc1cccc(NC2=NCCS2)c1Cl
active: [12] 0.721 | [24] 0.722
inactive: [1] 0.995 | [2] 1 | [3] 1.03 | [4] 0.984 | [5] 0.974 | [6] 1 | [7] 0.698 | [8] 1.02 | S. cerevisiae deletion strains, locus YJL187C, strain SWE1, hits give low values 1 | [9] 1.01 | [10] 1.02 | [11] 0.996 | [13] 1 | [14] 0.931 | [15] 0.817 | [16] 1.03 | [17] 1.01 | [18] 0.969 | [19] 0.776 | S. cerevisiae deletion strains, locus YNL128W, strain TEP1, hits give low values 1.02 | [20] 1 | [21] 0.946 | [22] 0.994 | [23] 0.971 | [25] 0.953 | [26] 1.05 | [27] 0.928 | [28] 0.983

O=C(O)Cc1ccc(O)c(O)c1
inactive: [29] 1.05 | [30] 1 | [4] 1.01 | [31] 0.993 | [32] 0.996 | [6] 1.02 | [33] 0.976 | [20] 1.02 | [34] 1.02 | [35] 1.02 | [36] 0.982 | [22] 1 | [37] 0.996 | [25] 0.982

O=C(O)Cc1c[nH]c2ccc(O)cc12
inactive: [29] 0.988 | [30] 1 | [4] 1.01 | [31] 1 | [32] 0.974 | [6] 0.979 | [33] 1.08 | [10] 1.01 | [18] 0.995 | [19] 1.01 | [20] 0.961 | [34] 0.982 | [35] 0.975 | [36] 1.01 | [37] 1 | [26] 0.992

Cc1ccc(CC(=O)O)cc1
active: [6] 0.926 | [10] 0.885
inactive: [1] 0.973 | [2] 0.978 | [3] 0.938 | [4] 0.884 | [5] 1.02 | [7] 1.04 | [8] 0.947 | [9] 0.959 | [11] 1.01 | [12] 1.01 | [13] 0.972 | [14] 1.08 | [15] 0.998 | [16] 1.03 | [17] 0.985 | [18] 0.938 | [20] 0.964 | [21] 1.06 | [22] 0.981 | [23] 1.03 | [24] 1.06 | [25] 0.906 | [26] 1.02 | [27] 1.03 | [28] 1.02
